The campaign covered roughly 69,000 compounds. About 8,600 (12%) showed an effect of 50% or more. The entries come from a sample that favours strong results as a whole.

The experiment has as its system Plasmodium berghei. Kind of experiment: Screen against P. berghei liver stage (PbLuc), transformed with Luciferase, at 10uM. Conditions: tested at 10 uM. The format is functional, HepG2.
Consider `Cc1nc(N)c2ccc(C3CCCCN3)nc2n1` (stereo unspecified), for which the INHIBITION is given as 29.35%. As to `O=C(NCc1cccs1)c1nc2c(o1)CN(C(=O)c1cccnc1)C2`, the INHIBITION is on record as -4.4%. As for `CN1CCC(CNC(=O)CCSc2ccc3c(c2)OCCO3)C1` (stereo unspecified), the INHIBITION worked out at 28.5%.

As to `COCC(=O)N1CCCC1c1nccnc1Nc1ncccn1` (stereo unspecified), the INHIBITION is given as 7.05%. In the case of `COc1cccc(N2CCN(Cc3nccn3C(C)C)CC2=O)c1`, the INHIBITION is given as 59.5%. Under `O=C(c1cccnc1N1CCCCC1)N1CCCC(n2cccn2)C1` (stereo unspecified) stands -11.9%.

Take `CC(C)=CCC/C(C)=C/CN1CCN(C)C2(CCNC(=O)CC2)C1` (stereo unspecified): the INHIBITION was 67.5%.

With `Cc1cnc(C)c(N2CCCC(CC3CC3)(C(=O)O)C2)n1` (stereo unspecified), the INHIBITION turned out to be 57.5%. Turning to `O=C(Cc1cccs1)N1C[C@@H]2CN(Cc3ccoc3)CCO[C@@H]2C1`, the INHIBITION is recorded as 24.1%.

On to `Cc1nn(C)c(C)c1OCC(=O)NCC(O)c1ccsc1` (stereo unspecified), for which the INHIBITION was 29.7%. With `O=C(C1SCCc2sccc21)N1CCCCC1` (stereo unspecified), the INHIBITION came out at 62%.

As to `O=C1CCCCCN1Cc1ncnn1Cc1c(F)cccc1Cl`, the INHIBITION is given as 5.46%. Consider `CNS(=O)(=O)CC(=O)N1CC2(CCCC2)c2c(F)cccc21`, for which the INHIBITION is given as -17.2%.

For the compound `COc1cccc(OC2CN(C(=O)C3CCCN(C(=O)N(C)C)C3)C2)c1` (stereo unspecified), the INHIBITION is given as 42.6%. For the compound `CCOC1CCN(C(=O)CN(C)c2cnccn2)CC1`, the INHIBITION turned out to be 26.083%. On to `CC1(C)CNC(=O)CN(C(=O)COc2ccccc2)C1`, for which the INHIBITION was determined as 55.5%.

For the compound `CCc1ccsc1C(=O)N1CCN(CC(C)(C)O)CC1`, the INHIBITION amounted to -13.5%. As for `O=c1cnc2ccccc2n1CCCn1ccnc1`, the INHIBITION is listed as 34%. Regarding `O=C(COCC(F)(F)F)NS(=O)(=O)c1ccc2c(c1)OCCCO2`, the INHIBITION is 63.5%. Take `COCCCN1C(=O)CC[C@H]2CN(c3ccnc4ccccc34)CC[C@H]21`: the INHIBITION amounted to 63.9%. Turning to `CC(C)c1nc(C2CCCN2Cc2nccn2CC(F)(F)F)no1` (stereo unspecified), the INHIBITION was 26.4%. Take `Cn1cnnc1C1CCCN(C(=O)c2ccccn2)C1` (stereo unspecified): the INHIBITION amounted to 13.6%. Consider `Cc1cnn(CC2CCCCN2C(=O)c2nccnc2N)c1` (stereo unspecified), for which the INHIBITION came out at -19.9%. As for `COc1ccc(NC(=O)C2CC(=O)N(C)C2)cn1` (stereo unspecified), the INHIBITION is listed as 45.7%. As to `NC1CCC(n2cc(C(=O)NC3COc4ccccc43)nn2)CC1` (stereo unspecified), the INHIBITION is recorded as -28%. For `COCCN1CCOCC2(CCCN(Cc3cccc(F)c3)C2)C1` (stereo unspecified), the INHIBITION is 46.9%.

Turning to `CCN1CCC(CNCc2c[nH]nc2C(C)(C)C)C1` (stereo unspecified), the INHIBITION is 11.4%.

As for `CO[C@@]1(C)C[C@@H](O)C12CCN(C(=O)c1ccccc1C(C)=O)CC2`, the INHIBITION is 40.7%.

`CCc1ccccc1Nc1noc2c1CN(C(=O)CCOC)CC2`: the INHIBITION is recorded as -5.71%. Under `CC(C)N1CCC(CC(=O)N(C)C(C)c2cncs2)CC1` (stereo unspecified) stands -3.58%.

Take `O=C(c1ccccc1)N1C[C@H]2CCC[C@@]2(COCc2ccncc2)C1`: the INHIBITION was -4.88%. Under `COc1ccc2nc(C3CC3)cc(C(=O)NCC(=O)N(C)C)c2c1` stands 13.9%; under `CC(C)N(C)CC(=O)Nc1ccc(-n2ccc(C(N)=O)n2)cc1`, 49.3%; under `CN1CC(C(=O)NCCc2ccc(Br)cc2F)CC1=O` (stereo unspecified), -57%. With `O=C(c1ccccc1)N1CCCC2(CCN2Cc2cccc(F)c2)C1` (stereo unspecified), the INHIBITION is 61.1%. Take `CC(C)N(C)C(=O)COc1ccc(-c2noc(C3CCCO3)n2)cc1` (stereo unspecified): the INHIBITION stood at -59.4%.

Consider `CC(C)CN1CC[C@H]2OCC[C@@H](C(=O)N3CCCO3)[C@@H]2C1`, for which the INHIBITION is 47.9%. In the case of `COC(=O)CNC(=O)CSCc1nc(O)c2c(C)c(C)sc2n1`, the INHIBITION was 22.1%. For `Cc1cnn(CCNCc2ccccc2OCc2ccccn2)c1`, the INHIBITION was determined as -15.5%. As for `CCOC1COC2(CCN(Cc3ccco3)CC2)C1` (stereo unspecified), the INHIBITION came out at -2.35%. For `CCN1CCCN(S(=O)(=O)c2cnc3onc(C)c3c2)CC1`, the INHIBITION is 15.5%.

As for `Cc1cccc(CN2CCC3(CCCN(C(=O)NC(C)C)C3)C2=O)n1` (stereo unspecified), the INHIBITION was 8.67%.

In the case of `CCc1nc(NCCCn2cccn2)c2c(n1)c(C)nn2C`, the INHIBITION came out at 10.3%. For the compound `COc1cc(C#N)ccc1OCC(=O)NS(=O)(=O)c1ccccc1`, the INHIBITION is recorded as 50.6%. Consider `O=C1CC2(CCN(c3nncs3)C2)CN1c1cccc(F)c1` (stereo unspecified), for which the INHIBITION amounted to -6.3%. `CCOc1ccc(C(=O)N2C[C@@H]3CC[C@H]2CN(C(=O)C2CCC2)C3)cc1`: the INHIBITION came out at 30.3%. Regarding `Cc1noc([C@@]23CCO[C@@H]2CCN(S(=O)(=O)c2cccnc2)C3)n1`, the INHIBITION was 44.8%. Under `CC(C)CN1C[C@@H]2C(=O)N(C)C3(CCN(C(=O)C(C)C)CC3)[C@@H]2C1` stands -40.5%.

Turning to `O=S(=O)(Cc1ccccc1F)NCCCN1CCCCC1`, the INHIBITION is 36.3%. As to `Cc1cc(CN2CCC3(CC2)COC(COc2ccccn2)C3)no1` (stereo unspecified), the INHIBITION came out at -19.8%. Turning to `CCc1n[nH]c(=O)c(C(=O)N2CCSC(C)(C)C2)c1CC`, the INHIBITION is recorded as 18.7%. For `COc1cc(C2SCC(=O)Nc3[nH]ncc32)cc2c1OCO2` (stereo unspecified), the INHIBITION stood at 30.2%. With `Cc1cc(CNc2ccc3nc(C)sc3c2)no1` the figure was -4.33%.

For the compound `Cc1ccc(CN2CC[C@H]3OCC[C@@H](c4nc(C)no4)[C@H]3C2)cc1`, the INHIBITION amounted to 36.4%. As to `CCC(=O)N1CCCC(C(=O)c2cnn(-c3ccc(F)cc3)c2N)C1` (stereo unspecified), the INHIBITION came to 56.3%. Consider `CS(=O)(=O)c1ccc(NC(=O)CSC(F)(F)F)cn1`, for which the INHIBITION is 39.8%. `Cc1ccc2c(c1)nc1n2[C@@H](CNC(=O)c2ccccn2)COC1`: the INHIBITION came to 57%.

`O=S(=O)(C1CC1)N1CCC2(CN(c3ccccn3)C2)C1`: the INHIBITION is recorded as 24.9%. Under `CCC1(CC)CC(=O)N(CC(O)c2cccc(Br)c2)C1=O` (stereo unspecified) stands -8%; under `CC(C)Cn1cncc1CNC(=O)c1cccc(CC2CCNCC2)c1`, 42.3%. Under `CCc1nc2n(n1)CC(NCc1nc(C)c(C)o1)CC2` (stereo unspecified) stands 46.6%; under `CCCN1CCC(Cc2noc(-c3cc4cccnc4nc3C)n2)CC1`, 12.9%. On to `CN(C)c1ccc(C(=O)N2CCCC(n3cncn3)C2)nn1` (stereo unspecified), for which the INHIBITION is given as 0.411%. On to `Cc1nn(C)cc1NC(=O)CN1CCN(C2CCCC2)C(=O)C1`, for which the INHIBITION was 19.35%.

For `Cc1ccc(-c2ccc(C3CNCCO3)nc2)cc1` (stereo unspecified), the INHIBITION was determined as 91.6%. Take `COc1ccc(Cc2cccc(C3CCN(C)CC3)n2)cc1`: the INHIBITION is on record as 43.8%. As to `O=C([C@H]1COC[C@H]2CN(CC3CCCC3)C[C@H]21)N1CCOCC1`, the INHIBITION was 11.3%. Under `CN(CC1COc2ccccc2O1)C(=O)c1ccc(-c2cn[nH]c2)nc1` (stereo unspecified) stands 2.18%; under `COc1ccc(C(=O)NCC(c2cccn2C)N2CCCC2)cc1OC` (stereo unspecified), 52.4%. On to `Cc1occc1C(=O)N1C[C@@H]2OCCN(CCN3CCCC3)[C@@H]2C1`, for which the INHIBITION amounted to 66%.

In the case of `NC(=O)c1ccc2c(c1)nc1n2CCN(Cc2cccnc2)C1`, the INHIBITION is on record as 54%.

(Values after ChEMBL document CHEMBL4513216, “Probing the Open Global Health Chemical Diversity Library for Multistage-Active Starting Points for Next-Generation Antimalarials” (ACS Infect Dis, 2020).)
